# Hit rate of the full screen: of about 52,000 compounds, about 4,300 (8.3%) were called active. Rule as the data show it: active = survival mostly below about 52% (no sharp cut-off); inactive = mostly above about 56%. For the sample, actives were picked, then their nearest neighbours and some compounds at random.
# Tested on: DeltatarO mutant
# Test: S. aureus survival, RN4220 and DeltatarO strains – OD600, teichoic acid synthesis inhibitors, primary screen (AID 463173)
# Conditions: S. aureus RN4220 wild type/DeltatarO growth, OD600, 18 h, active compounds read low, screened at 18.75 µg/mL (by protocol)
row,Compound,survival
1,CCOc1ccc(N(CC)C(=O)c2cc3c(=O)oc4ccccc4c3s2)cc1,38% (active)
2,CCOC(=O)c1c(NC(=O)/C=C/c2ccc(OCC)cc2)sc(C)c1C,50% (inactive)
3,CCc1nc2nc(C)cc(Nc3cccc(C)c3C)n2n1,82% (inactive)
4,CCOC(=O)c1cc(C)n(CC2CCC(C(=O)Nc3ccc(C(=O)OC)cc3)CC2)c1C (centres undefined),69% (inactive)
5,CCn1c(N2CCN(C(=O)Nc3ccc(Cl)c(C(F)(F)F)c3)CC2)nc2ccccc21,0% (active)
6,CC(C)Oc1cccc(C(=O)Nc2ccc3oc(-c4cccc(Cl)c4)nc3c2)c1,28% (active)
7,CCN(CC)c1nn2c(=O)c(C(=O)NCCc3cccc(C)c3)cnc2s1,73% (inactive)
8,Cc1ccc(Cl)c2sc(NC(=O)c3ccc(S(=O)(=O)N4CCCC4)cc3)nc12,63% (inactive)
9,CCOC(=O)c1cc(OC(=O)c2cccc(C)c2)n(-c2ccccc2)n1,59% (inactive)
10,Cc1ccccc1C(=O)Nc1ccc(-c2nc3ccccc3o2)cc1,101% (inactive)
11,Cc1csc2nc(COC(=O)COc3ccccc3F)cc(=O)n12,64% (inactive)
12,CNS(=O)(=O)c1cn(CC(=O)N2CCN(c3ccc(Cl)cc3)CC2)cc1S(=O)(=O)NC,106% (inactive)
13,COc1ccc(N2CCN(C(=O)c3ccc4c(c3)N(Cc3cc(C)ccc3C)C(=O)c3ccccc3S4=O)CC2)cc1 (centres undefined),85% (inactive)
14,Cc1ccc(C(c2cccc(Br)c2)c2c(C)[nH]c3ccccc23)s1 (centres undefined),65% (inactive)
15,O=C(Cn1nc2c(cc1=O)CCCC2)NCc1ccc(Cl)cc1,115% (inactive)
16,Cn1c(COc2ccccc2C(C)(C)C)nc2ccccc21,5% (active)
17,Cc1ccc(C)c(Cn2nc(-c3cc(C)ccc3C)ccc2=O)c1,44% (inactive)
18,O=C(Cn1cc(C(=O)C(F)(F)F)c2ccccc21)N1CCCCCC1,56% (inactive)
19,COc1cccc(CNC(=O)c2cc3c(s2)-c2ccccc2OC3)c1,42% (active)
20,CNC(=O)c1ccc2nc(Cc3ccccc3)oc2c1,37% (active)
21,Cc1cccc(-n2cc(-c3ccccc3)c3c(N4CCC(C)CC4)ncnc32)c1,90% (inactive)
22,COc1cc(NC(=O)c2cc3cc4ccc(OC)c(Cl)c4nc3s2)cc(OC)c1,98% (inactive)

row,Compound,survival
1,CN(C)S(=O)(=O)c1ccc(S(=O)(=O)N2CCN(C=O)CC2)cc1,105% (inactive)
2,COc1cc(C2c3c(oc4ccccc4c3=O)C(=O)N2c2ccccn2)cc(OC)c1OC (centres undefined),146% (inactive)
3,Cc1ccc(C)c(N2CCN(C(=O)c3cc(C)nc4c3c(C)nn4-c3cccc(F)c3)CC2)c1,8% (active)
4,Cc1cccc(-n2c(=O)c3c(c4cc(C)ccc4n3C)n(CC(=O)Nc3ccc(C)cc3C)c2=O)c1,69% (inactive)
5,Cc1ccccc1NC(=O)c1c(C)oc2ccc(O)c(CN(C)Cc3ccccc3)c12,81% (inactive)
6,Cc1ccccc1Nc1c(-c2c(F)cccc2Cl)nc2ccc(Br)cn12,69% (inactive)
7,COc1cccc(C2c3c(-c4ccccc4O)n[nH]c3C(=O)N2Cc2cccnc2)c1 (centres undefined),84% (inactive)
8,CCCOC(=O)c1c(NC(=O)C(C)Sc2nc(-c3ccccc3)cc(C(F)(F)F)n2)sc(C(=O)N(C)C)c1C (centres undefined),132% (inactive)
9,CN(CCCN1C(=O)c2ccccc2C1=O)CCCN1C(=O)c2ccccc2C1=O,93% (inactive)
10,CCc1cccc(NC(c2nnc(-c3ccccc3)o2)c2ccc(F)cc2Cl)c1 (centres undefined),83% (inactive)
11,CS(=O)(=O)N1CCC(n2c(C(F)(F)F)nc3cccnc32)CC1,47% (active)
12,Cc1cc(C)c(CSc2nnc(C)n3c2cc2occc23)c(C)c1,40% (active)
13,Cc1ccc(N2CC(NC(=O)Cc3cccs3)CC2=O)cc1 (centres undefined),8% (active)
14,Cc1cccc(NC(=O)C2CCCN(S(=O)(=O)c3c(C)noc3/C=C/N(C)C)C2)c1C (centres undefined),84% (inactive)
15,O=C(NCc1ccccc1Cl)c1cc2c(s1)-c1ccccc1SC2,65% (inactive)
16,Cc1sc2c(c1C)c(=O)n(-c1ccc(Cl)cc1)c(=O)n2Cc1cc(=O)n2cc(Br)ccc2n1,76% (inactive)
17,CCCc1cc(=O)[nH]c(SCc2nc(-c3ccc(C)cc3)no2)n1,78% (inactive)
18,Cc1cccc(NC(=O)c2cc(-c3ccc4c(c3)OCCO4)on2)c1,69% (inactive)
19,O=C(Nc1ccc(N2CCOCC2)c(C(=O)O)c1)c1ccc(Br)cc1,8% (active)
20,CC(=O)Nc1nonc1-c1nnc(SCC(=O)Nc2ccc(C)c(Cl)c2)n1C,60% (active)
21,O=C(Cn1nc(-c2ccccc2)c2cnc3ccccc3c21)Nc1ccccc1,76% (inactive)
22,CCOc1ccc(N2CC(c3nc4ccccc4n3CCC3CCCCC3)CC2=O)cc1 (centres undefined),33% (active)

row,Compound,survival
1,CCCCN(CCCC)c1ncnc2c1cnn2-c1cccc(C)c1,74% (inactive)
2,CCn1c2c(c(=O)n3ncc(C(=O)Nc4ccc(C(=O)OC)cc4)c13)CN(Cc1ccc(OC)cc1)CC2,81% (inactive)
3,CCCOc1cccc(C(=O)Nc2cc(-c3ccccc3)no2)c1,65% (inactive)
4,Cc1cc2c(cc1C)-n1c(-c3ccccc3)c3c(=O)n(C)c(=O)n(C)c3c1C(c1ccco1)N2 (centres undefined),80% (inactive)
5,COC(=O)c1ccc2c(c1)N(CC(=O)Nc1ccc(C)cc1Cl)C(=O)c1ccccc1S2,76% (inactive)
6,CSc1ccc(C2c3[nH]c4ccccc4c3CCN2C(=O)CCC2CCCC2)cc1 (centres undefined),74% (inactive)
7,CCCCS(=O)(=O)c1oc(-c2ccc(F)cc2)nc1S(=O)(=O)c1ccc(C)cc1,30% (active)
8,CCOc1ccc2oc(=O)cc(CN3CCN(C(=O)c4ccc(OC)c(OC)c4)CC3)c2c1,50% (inactive)
9,CCOc1ccccc1CNC(=O)CCn1cccn1,67% (inactive)
10,c1ccc(-c2cc3ccsc3s2)cc1,99% (inactive)
11,CCOc1ccccc1N1CCN(C(=O)C2CCN(Cc3ccc(OC)cc3)CC2)CC1,98% (inactive)
12,CCOC(=O)c1c(NC(=O)c2cc(-c3ccc(OC)c(OC)c3)on2)sc2c1CCCC2,52% (inactive)
13,Cc1cccc(N(C)S(=O)(=O)c2cc(-c3cnc(C4CC4)o3)ccc2C)c1,100% (inactive)
14,COc1ccc(OC)c(C2C(C(=O)N3CCCCC3)=C(C)Nc3nc4ccccc4n32)c1 (centres undefined),63% (inactive)
15,Cc1cccc(NC(=O)C(=O)NCCc2csc(-c3ccc(F)cc3)n2)c1C,83% (inactive)
16,Cc1cccc(N2CCN(c3ncnc4onc(C)c34)CC2C)c1 (centres undefined),77% (inactive)
17,Cc1cc(=O)[nH]c2nnc(SCCC(C)C)n12,73% (inactive)
18,COc1cc(NC(=O)N2CCc3c(sc4c3CCCC4)C2c2ccccc2)cc(OC)c1OC (centres undefined),103% (inactive)
19,CC(C)CNc1ncnc2onc(-c3ccc(Cl)cc3)c12,71% (inactive)
20,CCCCNC(=O)C1CCN(c2nc(OC)nc(OC)n2)CC1,83% (inactive)

# Reference: PubChem BioAssay AID463173 (ICCB-Longwood Screening Facility, Harvard Medical School, 2010)
